# Compounds without any hit were thinned out: in the full panel of roughly 79,000, 15% have a hit. Values without a mark were called inactive. Calls of active or inactive are those of the source. Rule as the data show it: active = growth inhibition above about 70%; inactive = the rest.
# Tests used:
# [1] = NCI Yeast Anticancer Drug Screen. Data for the rad50 strain (AID 155);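 also: 0% = growth of vehicle-only cultures of the same strain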; details: S. cerevisiae rad50 strain growth inhibition, hits give high values
# Method in brief: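 Inhibition values express reduced yeast growth in compound-treated cultures relative to vehicle-treated controls.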
# [2] = NCI Yeast Anticancer Drug Screen. Data for the mec2-1 strain (AID 157); details: S. cerevisiae mec2-1 strain, hits give high values
# Method in brief: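 Each compound was tested on mec2-1 yeast, a strain altered in DNA damage repair or cell cycle control. Growth inhibition is reported relative to vehicle.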
# [3] = NCI Yeast Anticancer Drug Screen. Data for the sgs1 mgt1 strain (AID 161);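 also: 0% = growth of cultures given vehicle only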; details: S. cerevisiae sgs1 mgt1 strain, hits give high values
# Method in brief: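 Test agents were incubated with a DNA-repair-mutant yeast strain. Growth was then read and compared against vehicle-treated controls.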
# [4] = NCI Yeast Anticancer Drug Screen. Data for the cln2 rad14 strain (AID 165);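 also: 0% = growth equal to vehicle treated cultures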; details: S. cerevisiae cln2 rad14 strain, hits give high values
# Method in brief: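 Test compounds were added to cln2 rad14 yeast cultures; inhibition of growth was then determined by comparison with vehicle treatment.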
# [5] = NCI Yeast Anticancer Drug Screen. Data for the bub3 strain (AID 167); details: S. cerevisiae bub3 mutant strain, hits give high values
# Method in brief: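 Steps: expose the mutant yeast strain to compound; grow alongside vehicle-treated cultures; measure growth; express inhibition against the vehicle cultures.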
# [6] = NCI Yeast Anticancer Drug Screen. Data for the mlh1 rad18 strain (AID 175); details: S. cerevisiae mlh1 rad18 strain growth inhibition, hits give high values
# Method in brief: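 Inhibition values reflect reduced growth of mutant yeast versus vehicle-treated controls following compound exposure; the mutations affect DNA damage repair.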
# [7] = at 5.0 µM (retest, dose inferred, filed as 0.5)
# [8] = at 50.0 µM (retest, dose inferred, filed as 5.0)
SMILES,"growth inhibition [1, 7]","growth inhibition [1, 8]",growth inhibition ([1]; at 50.0 µM),"growth inhibition [2, 7]","growth inhibition [2, 8]",growth inhibition ([2]; at 50.0 µM),"growth inhibition [3, 7]","growth inhibition [3, 8]",growth inhibition ([3]; at 50.0 µM),"growth inhibition [4, 7]","growth inhibition [4, 8]",growth inhibition ([4]; at 50.0 µM),"growth inhibition [5, 7]","growth inhibition [5, 8]",growth inhibition ([5]; at 50.0 µM),"growth inhibition [6, 7]","growth inhibition [6, 8]",growth inhibition ([6]; at 50.0 µM)
ClC/C=C/c1ccccc1,2%,31%,68.8%,-1%,11%,16.9%,3%,15%,61%,6%,1%,-7.2%,7%,20%,37.1%,3%,18%,62.6%
Cc1nc(C(N)=S)sc1/C(CC(=O)C(=O)Nc1cccc2ccc(O)cc12)=N\NC(=O)c1ccncc1,25%,31%,21.8%,16%,18%,7.5%,9%,28%,-4.85%,14%,33%,-10.8%,32%,29%,13.1%,14%,35%,16.4%
CC(=O)OCCSCCOC(C)=O,20%,90% (active),76.4% (active),-1%,84% (active),29.4%,6%,88% (active),81% (active),7%,23%,12.2%,7%,88% (active),39%,7%,90% (active),78.3% (active)
CCNc1cc2c3c(c1)CCCN3CCC2,15%,40%,-15.7%,13%,27%,-20.7%,14%,18%,-1.15%,20%,24%,-46.1%,15%,30%,-17%,17%,51%,-10.7%
C[C@H](CCC1=NCCN1)[C@H]1CC[C@H]2[C@@H]3CC[C@@H]4C[C@H](O)CC[C@]4(C)[C@H]3C[C@H](O)[C@]12C,93% (active),99% (active),91.3% (active),26%,76% (active),93.1% (active),39%,99% (active),90.2% (active),59%,99% (active),87.8% (active),-10%,99% (active),91.4% (active),32%,99% (active),91% (active)
c1ccc2nc3ccccc3nc2c1,-11%,64%,77.5% (active),-3%,36%,41.2%,-5%,16%,28.4%,2%,36%,41.8%,-1%,45%,33.1%,-11%,65%,75% (active)
N#CC1CCC(c2ccccc2)(c2ccccc2)C1=O (stereo not given),5%,99% (active),94.6% (active),5%,99% (active),99.7% (active),4%,100% (active),99.6% (active),-2%,99% (active),97.5% (active),-4%,98% (active),74.3% (active),-5%,98% (active),99.5% (active)
CC(NNC(=S)N1CCCCCC1)c1cc2ccccc2cn1 (stereo not given),52%,95% (active),86.2% (active),65%,97% (active),78.7% (active),93% (active),96% (active),86.6% (active),90% (active),91% (active),68.5%,87% (active),96% (active),83.5% (active),47%,95% (active),90.5% (active)
O=C(CC(c1ccccc1)c1ccccc1)NCCCCN1CCCCCCC1,27%,89% (active),12%,19%,96% (active),-9%,25%,94% (active),22.9%,2%,90% (active),89.7% (active),5%,93% (active),26.4%,16%,93% (active),19.4%
Nc1nc(-c2ccccc2)nc(Cl)c1I,0%,17%,74.7% (active),-3%,24%,28.9%,3%,43%,78% (active),3%,21%,15.6%,-10%,16%,-5.25%,-4%,21%,81.4% (active)
Nc1nn2c(C(Br)Br)cc(C(Br)Br)nc2c1[N+](=O)[O-],100% (active),100% (active),99.5% (active),100% (active),100% (active),99.5% (active),100% (active),100% (active),99.5% (active),99% (active),99% (active),99.4% (active),100% (active),100% (active),99.5% (active),100% (active),100% (active),99.5% (active)
Cc1ccc(N2C(=O)CCSC2=S)cc1C,-1%,87% (active),97.2% (active),0%,35%,80.5% (active),4%,96% (active),98.3% (active),-2%,32%,38.9%,-5%,77% (active),68.7%,-2%,98% (active),95.4% (active)
O=C(O)c1ccccc1NC(c1ccccc1)c1ccc2cccnc2c1O (stereo not given),-15%,94% (active),96.8% (active),-3%,91% (active),93% (active),0%,87% (active),96.8% (active),-39%,88% (active),93.3% (active),-17%,95% (active),93.7% (active),-14%,96% (active),93.5% (active)
CCCCCCCCCCC(=O)CC(=O)c1c(O)cccc1O,-14%,-1%,1.9%,-11%,5%,-0.35%,10%,5%,2.4%,0%,12%,-37.5%,12%,17%,-1.95%,-16%,16%,1.5%
O=c1c(Cc2c[nH]c3ccccc23)coc2ccccc12,0%,95% (active),24.2%,8%,91% (active),7.85%,3%,84% (active),51.1%,10%,92% (active),-69.5%,9%,98% (active),14.1%,0%,95% (active),21.8%
CCN(CC)CCCC(C)Nc1cc(C)nc2c1ccc1c2ccc2c(NC(C)CCCN(CC)CC)cc(C)nc21 (stereo not given),-2%,61%,58.1%,-39%,91% (active),53.7%,-1%,59%,49.5%,7%,20%,71.4% (active),-2%,96% (active),96.3% (active),-1%,85% (active),54.2%
COC(=O)Oc1nn(C(=O)OC)c(=O)c2ccccc12,-18%,87% (active),90.9% (active),-3%,45%,24.2%,-17%,43%,44.4%,7%,66%,99.6% (active),5%,58%,99.5% (active),-12%,54%,86.5% (active)
CC[C@H](CC[C@@H](C)C1CC[C@H]2[C@@H]3CCC4=CC(=O)CC[C@]4(C)[C@H]3CC[C@]12C)C(C)C (stereo not given in full),-4%,18%,50.9%,-8%,65%,35.7%,-8%,68%,76% (active),-6%,28%,63.3%,-10%,29%,30.6%,20%,83% (active),36%
CC(C)(C)CC(C)(C)c1ccc(O)cc1O,7%,99% (active),99.5% (active),7%,99% (active),99.5% (active),-3%,99% (active),99.2% (active),2%,98% (active),98.8% (active),36%,99% (active),98.8% (active),6%,99% (active),99.3% (active)
COC(=O)c1ccc(NN)cc1,12%,39%,65.8%,4%,19%,61%,3%,17%,36.1%,3%,42%,46.1%,3%,85% (active),86% (active),4%,42%,40.9%

# — PubChem BioAssay (NCI)
